Seven compounds from PubChem BioAssay (EPA / NIEHS) can be followed below.

Where “and” joins values, the source holds several entries; their conditions need not be identical. Equal values may be shown once. Results filed as inconclusive are left out. Some compounds were tested as several samples or in several runs, with calls that do not always agree. Calls of active or inactive are those of the source. How the source made its calls, unless noted: active means hit-call score of the fitted dose curve at least 0.9, where 1 is the maximum; inactive means score below 0.9.

In assay [1] the target is Retinoic acid receptor RXR-alpha (Homo sapiens) (UniProt P19793). Nature of the assay: ATG_RXRa_TRANS: Attagene TRANS-FACTORIAL HepG2 Assay for human Retinoid X Receptor alpha (RXRa) (AID 2283012; active means hit-call score of the fitted dose curve at least 0.9, where 1 is the maximum). The essentials:
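HepG2 cells transiently transfected with GAL4-UAS reporter units and chimeric RXRa-Gal4 protein, treated 24 h. Reporter mRNA measured by RT-PCR, fluorescent labelling, HpaI digestion and capillary electrophoresis. Induction fitted against DMSO.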

Assay [2] concerns the target human Retinoid X Receptor beta (RXRb), RXRB (gene 6257) (UniProt P28702). Nature of the assay: ATG_RXRb_TRANS: Attagene TRANS-FACTORIAL HepG2 Assay for human Retinoid X Receptor beta (RXRb) (AID 2283013; active means hit-call score of the fitted dose curve at least 0.9, where 1 is the maximum). The essentials: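 HepG2 cells were transiently transfected with multiplexed GAL4-UAS reporters and a chimeric RXRb-Gal4 construct, then exposed for 24 h. Reporter mRNA was quantified by RT-PCR, FAM labeling, HpaI digestion and capillary electrophoresis; gain of signal was scored against DMSO.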

Assay [3] has as its target human Thyroid Receptor alpha (THRa1), THRA (gene 7067) (UniProt P10827). Nature of the assay: ATG_THRa1_TRANS: Attagene TRANS-FACTORIAL HepG2 Assay for human Thyroid Receptor alpha (THRa1) (AID 2283014; active means hit-call score of the fitted dose curve at least 0.9, where 1 is the maximum). In short, it runs like this: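 Reporter transcript induction, read by capillary electrophoresis of 6-FAM-labelled RT-PCR products, reflects activity of a transfected THRa1-Gal4 fusion in HepG2 liver cells. Cells were dosed for 24 h; activity was fitted in the positive direction against DMSO.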

Read-out in assay [4]: E-selectin (Homo sapiens) (UniProt P16581)
The assay is described as follows: BSK_3C_Eselectin: BioMAP Diversity Plus: 3C Assay for Eselectin Biomarker Activity (AID 2283015). Particulars: primary human endothelial cells (HUVEC); actives raise or lower the signal. The essentials:
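ELISA read-out of E-selectin on endothelial monolayers after 24 h chemical treatment. Human umbilical vein primary cells served as the system, with DMSO defining baseline activity for bidirectional fitting.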

Read-out in assay [5]: Interleukin-1 alpha (IL1a), IL1A (gene 3552)
The assay is described as follows: BSK_BE3C_IL1a: BioMAP Diversity Plus: BE3C Assay for Interleukin-1 alpha (IL1a) Biomarker Activity (AID 2283016). Particulars: primary human bronchial epithelial cells; actives raise or lower the signal. In short, it runs like this: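 Human primary bronchial epithelial cells, 24 h chemical exposure; IL-1a quantified by ELISA, fitted bidirectionally against DMSO. Cytotoxicity assessed in parallel by SRB total-protein staining at the time of measurement.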

Read-out in assay [6]: Monocyte Chemoattractant Protein-1 (MCP1), CCL2 (gene 6347)
The assay is described as follows: BSK_3C_MCP1: BioMAP Diversity Plus: 3C Assay for Monocyte Chemoattractant Protein-1 (MCP1) Biomarker Activity (AID 2283017). Particulars: primary human endothelial cells (HUVEC); actives raise or lower the signal. In short, it runs like this: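 ELISA read-out of MCP-1 from human umbilical vein endothelial cell cultures harvested 24 h post-dosing. Gain or loss of signal was fitted relative to DMSO.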

Read-out in assay [7]: Monocyte Chemoattractant Protein-1 (MCP1), CCL2 (gene 6347)
Nature of the assay: BSK_4H_MCP1: BioMAP Diversity Plus: 4H Assay for Monocyte Chemoattractant Protein-1 (MCP1) Biomarker Activity (AID 2283018). Particulars: primary human endothelial cells (HUVEC); actives raise or lower the signal. In short, it runs like this:
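Human umbilical vein endothelial cells (4H system) exposed to chemicals for 24 h in 96-well format. MCP-1 measured by ELISA; bidirectional fitting against DMSO, with SRB total-protein staining in parallel cultures for cytotoxicity.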

Read-out in assay [8]: Human Leukocyte Antigen - DR isotype (HLADR), HLA-DRA (gene 3122)
The assay is described as follows: BSK_3C_HLADR: BioMAP Diversity Plus: 3C Assay for Human Leukocyte Antigen - DR isotype (HLADR) Biomarker Activity (AID 2283019).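 On outcome: ELISA of cell-surface HLA-DR on HUVEC 24 h after dosing.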 To be noted: primary human endothelial cells (HUVEC); actives raise or lower the signal. The essentials:
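ELISA readout of surface HLA-DR on human umbilical vein endothelium, taken 24 h after chemical treatment. Gain- and loss-of-signal were both fitted relative to DMSO.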

Read-out in assay [9]: Interleukin-8 (IL8), CXCL8 (gene 3576)
The assay is described as follows: BSK_3C_IL8: BioMAP Diversity Plus: 3C Assay for Interleukin-8 (IL8) Biomarker Activity (AID 2283020). Particulars: primary human endothelial cells (HUVEC); actives raise or lower the signal. The essentials: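 Primary human umbilical vein endothelial cells were dosed for 24 h. IL-8 was quantified by ELISA and fitted bidirectionally against DMSO. Cytotoxicity was assessed in parallel cultures by SRB staining at 560 nm.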

Read-out in assay [10]: Monokine induced gamma interferon (MIG), CXCL9 (gene 4283)
Nature of the assay: BSK_3C_MIG: BioMAP Diversity Plus: 3C Assay for Monokine induced gamma interferon (MIG) Biomarker Activity (AID 2283021). Particulars: primary human endothelial cells (HUVEC); actives raise or lower the signal. The essentials: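 HUVEC primary endothelial cultures dosed with chemical; MIG quantified by ELISA at 24 h. Data fitted bidirectionally against DMSO control, with parallel SRB total-protein staining for cytotoxicity.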

Assay [11] is described as follows: BSK_3C_SRB: Viability Assessment in the BioMAP Diversity Plus: 3C Assay (AID 2283023).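 Further: fitted both ways against DMSO so a hit may be signal rise or drop.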 To be noted: primary human endothelial cells (HUVEC). The essentials: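 Absorbance at 560 nm of sulforhodamine B-stained (0.1%) total protein served as a cytotoxicity readout in human umbilical vein endothelial cells, 24 h after chemical treatment. Signal was fitted bidirectionally relative to DMSO.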

Read-out in assay [12]: Matrix Metallopeptidase 1 (MMP1), MMP1 (gene 4312)
Nature of the assay: BSK_BE3C_MMP1: BioMAP Diversity Plus: BE3C Assay for Matrix Metallopeptidase 1 (MMP1) Biomarker Activity (AID 2283024). Particulars: primary human bronchial epithelial cells; actives raise or lower the signal. In short, it runs like this: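 Human primary bronchial epithelial cells (BE3C system) dosed for 24 h; MMP-1 quantified by ELISA. Bidirectional fit against DMSO; cytotoxicity tracked in parallel cultures by SRB total-protein staining.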

The nature of assay [13]: BSK_3C_Vis: BioMAP Diversity Plus: 3C Assay for Morphology Visualization (AID 2283025).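 Further: fitted both ways so gain or loss versus DMSO counts.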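 On AC50: light microscopy image of cell morphology used as background control.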 To be noted: primary human endothelial cells (HUVEC). The essentials:
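Human umbilical vein endothelial cell morphology was inspected by light microscopy 24 h after chemical dosing; scored bidirectionally relative to DMSO.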

Read-out in assay [14]: Pselectin, SELP (gene 6403)
Nature of the assay: BSK_4H_Pselectin: BioMAP Diversity Plus: 4H Assay for Pselectin Biomarker Activity (AID 2283026). To be noted: primary human endothelial cells (HUVEC); actives raise or lower the signal. The essentials: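 Primary human umbilical vein endothelial cells were treated 24 h, and cell-surface P-selectin was then quantified by ELISA. Bidirectional fit versus DMSO; cytotoxicity checked in parallel cultures by SRB total-protein staining.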

Assay [15] is described as follows: BSK_4H_SRB: Viability Assessment in the BioMAP Diversity Plus: 4H Assay (AID 2283027).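 Further: cells exposed to compound for 24 h before staining.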 Particulars: primary human endothelial cells (HUVEC). The essentials:
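Human umbilical vein endothelial cells were dosed with chemical and, after 24 h, fixed with 10% TCA, stained with 0.1% sulforhodamine B, and read at 560 nm to give total protein as a cytotoxicity measure. Bidirectional fitting relative to DMSO control.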

Assay [16] in a line: BSK_BE3C_SRB: Viability Assessment in the BioMAP Diversity Plus: BE3C Assay (AID 2283028).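 On AC50: fitted both ways so AC50 may mark signal gain or loss versus DMSO.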 To be noted: primary human bronchial epithelial cells. In short, it runs like this:
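Cells (human bronchial epithelial, primary) are treated with chemicals, and after 24 h the parallel cultures are fixed in 10% TCA. These are then stained with 0.1% SRB and read at 560 nm. Gain or loss of signal is fitted relative to DMSO.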

Read-out in assay [17]: Thrombomodulin, THBD (gene 7056)
The assay is described as follows: BSK_3C_Thrombomodulin: BioMAP Diversity Plus: 3C Assay for Thrombomodulin Biomarker Activity (AID 2283029). Particulars: primary human endothelial cells (HUVEC); actives raise or lower the signal. The essentials:
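Human umbilical vein endothelial cells were exposed to chemicals for 24 h; cell-surface thrombomodulin quantified by ELISA, with bidirectional fitting against DMSO baseline.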

Read-out in assay [18]: Urokinase-type plasminogen activator receptor (uPAR), PLAUR (gene 5329)
The assay is described as follows: BSK_4H_uPAR: BioMAP Diversity Plus: 4H Assay for Urokinase-type plasminogen activator receptor (uPAR) Biomarker Activity (AID 2283030). Particulars: primary human endothelial cells (HUVEC); actives raise or lower the signal. The essentials:
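Cell-surface uPAR ELISA signal, measured 24 h after dosing human umbilical vein endothelial cells, was analyzed with bidirectional fitting relative to DMSO. Parallel SRB staining of total protein tracked overt cytotoxicity.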

Read-out in assay [19]: Vascular endothelial growth factor receptor 2 (Homo sapiens) (UniProt P35968)
Nature of the assay: BSK_4H_VEGFRII: BioMAP Diversity Plus: 4H Assay for Vascular endothelial growth factor receptor 2 (VEGFR2) Biomarker Activity (AID 2283031). Particulars: primary human endothelial cells (HUVEC); actives raise or lower the signal. The essentials: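 ELISA read-out of VEGFRII in primary human umbilical vein endothelium, taken 24 h after chemical treatment. Responses are expressed relative to DMSO, with bidirectional fitting.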

In assay [20] the target is human Vitamin D Receptor (VDR), VDR (gene 7421) (UniProt P11473). The assay is described as follows: ATG_VDR_TRANS: Attagene TRANS-FACTORIAL HepG2 Assay for human Vitamin D Receptor (VDR) (AID 2283022; active means hit-call score of the fitted dose curve at least 0.9, where 1 is the maximum). The essentials:
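Steps: transfect HepG2 with GAL4-UAS-driven reporter constructs; dose compounds 24 h; isolate RNA, reverse-transcribe, PCR-amplify with 6-FAM-labelled primer extension and HpaI digestion; quantify fragments by capillary electrophoresis relative to DMSO.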

Chain of Retinoic acid receptor RXR-alpha (Homo sapiens) (P19793 whole entry, looked up, the tested form may be a part): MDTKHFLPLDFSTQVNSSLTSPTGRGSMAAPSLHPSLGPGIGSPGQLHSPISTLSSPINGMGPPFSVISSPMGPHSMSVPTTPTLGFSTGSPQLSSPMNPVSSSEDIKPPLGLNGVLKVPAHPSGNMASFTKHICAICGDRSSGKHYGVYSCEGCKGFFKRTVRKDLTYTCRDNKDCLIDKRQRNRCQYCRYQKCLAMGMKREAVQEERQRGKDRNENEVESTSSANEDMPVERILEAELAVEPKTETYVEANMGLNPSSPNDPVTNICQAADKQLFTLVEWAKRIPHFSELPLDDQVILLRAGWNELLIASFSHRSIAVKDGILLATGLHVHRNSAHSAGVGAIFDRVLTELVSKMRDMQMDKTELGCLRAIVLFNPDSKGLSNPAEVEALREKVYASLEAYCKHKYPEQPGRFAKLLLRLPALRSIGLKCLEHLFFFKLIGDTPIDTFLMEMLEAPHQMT
Chain of E-selectin (Homo sapiens) (P16581 whole entry, looked up): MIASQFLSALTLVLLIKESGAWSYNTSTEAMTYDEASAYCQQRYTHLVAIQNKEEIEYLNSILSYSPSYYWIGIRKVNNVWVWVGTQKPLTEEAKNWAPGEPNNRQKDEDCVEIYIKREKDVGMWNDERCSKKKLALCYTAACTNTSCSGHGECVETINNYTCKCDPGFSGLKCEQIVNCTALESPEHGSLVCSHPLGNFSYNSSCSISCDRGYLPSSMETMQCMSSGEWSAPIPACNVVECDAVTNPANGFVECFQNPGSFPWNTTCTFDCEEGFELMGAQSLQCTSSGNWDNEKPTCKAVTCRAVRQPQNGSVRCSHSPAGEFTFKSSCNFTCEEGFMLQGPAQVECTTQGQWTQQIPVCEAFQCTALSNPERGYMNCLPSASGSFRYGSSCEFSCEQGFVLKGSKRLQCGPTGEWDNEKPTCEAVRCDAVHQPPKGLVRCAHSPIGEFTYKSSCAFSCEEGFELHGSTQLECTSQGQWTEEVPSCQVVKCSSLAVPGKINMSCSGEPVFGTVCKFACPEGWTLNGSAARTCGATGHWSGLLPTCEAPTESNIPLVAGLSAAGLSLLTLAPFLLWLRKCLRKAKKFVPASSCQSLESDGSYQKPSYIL
Chain of human Retinoid X Receptor beta (RXRb), RXRB (gene 6257) (P28702 whole entry, looked up, the tested form may be a part): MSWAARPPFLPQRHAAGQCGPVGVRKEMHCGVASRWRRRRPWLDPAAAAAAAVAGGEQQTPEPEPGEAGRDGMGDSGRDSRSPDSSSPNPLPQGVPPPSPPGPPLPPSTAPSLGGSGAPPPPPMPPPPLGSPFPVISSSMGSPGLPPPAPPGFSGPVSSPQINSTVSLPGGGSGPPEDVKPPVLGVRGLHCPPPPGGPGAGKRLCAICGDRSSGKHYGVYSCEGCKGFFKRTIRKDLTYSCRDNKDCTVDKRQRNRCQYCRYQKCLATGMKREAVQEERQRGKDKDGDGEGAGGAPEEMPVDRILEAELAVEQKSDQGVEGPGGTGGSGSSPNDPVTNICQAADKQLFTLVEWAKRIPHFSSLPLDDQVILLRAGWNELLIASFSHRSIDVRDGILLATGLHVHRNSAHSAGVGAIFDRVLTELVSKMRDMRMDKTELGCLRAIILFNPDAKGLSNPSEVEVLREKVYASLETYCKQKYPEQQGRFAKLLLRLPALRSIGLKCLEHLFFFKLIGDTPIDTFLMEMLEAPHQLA
Chain of human Thyroid Receptor alpha (THRa1), THRA (gene 7067) (P10827 whole entry, looked up, the tested form may be a part): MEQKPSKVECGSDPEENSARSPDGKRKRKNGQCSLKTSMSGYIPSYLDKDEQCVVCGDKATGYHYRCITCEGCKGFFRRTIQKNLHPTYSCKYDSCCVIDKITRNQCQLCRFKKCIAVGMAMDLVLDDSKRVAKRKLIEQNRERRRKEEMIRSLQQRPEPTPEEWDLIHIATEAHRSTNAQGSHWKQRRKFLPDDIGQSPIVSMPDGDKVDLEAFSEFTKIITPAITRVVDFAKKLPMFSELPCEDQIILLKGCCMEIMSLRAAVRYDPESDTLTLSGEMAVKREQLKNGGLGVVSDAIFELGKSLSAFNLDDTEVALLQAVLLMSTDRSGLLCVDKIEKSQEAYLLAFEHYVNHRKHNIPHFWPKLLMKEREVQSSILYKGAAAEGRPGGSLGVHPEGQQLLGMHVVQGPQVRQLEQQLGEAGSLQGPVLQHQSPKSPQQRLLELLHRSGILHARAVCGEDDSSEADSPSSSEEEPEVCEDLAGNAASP
Chain of human Vitamin D Receptor (VDR), VDR (gene 7421) (P11473 whole entry, looked up, the tested form may be a part): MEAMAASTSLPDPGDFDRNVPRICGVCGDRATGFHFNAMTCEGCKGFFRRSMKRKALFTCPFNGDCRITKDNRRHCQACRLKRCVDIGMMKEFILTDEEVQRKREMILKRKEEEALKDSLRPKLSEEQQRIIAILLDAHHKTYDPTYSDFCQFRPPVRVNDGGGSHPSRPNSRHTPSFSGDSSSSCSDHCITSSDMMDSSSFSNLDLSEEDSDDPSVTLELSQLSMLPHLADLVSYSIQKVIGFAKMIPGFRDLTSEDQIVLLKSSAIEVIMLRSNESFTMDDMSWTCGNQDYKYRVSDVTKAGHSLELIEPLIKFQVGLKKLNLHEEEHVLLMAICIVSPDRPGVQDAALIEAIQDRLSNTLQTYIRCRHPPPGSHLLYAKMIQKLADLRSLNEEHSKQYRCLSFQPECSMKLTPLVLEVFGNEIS

For orientation: AC50 means the concentration at which the activity in the assay is half-maximal. `COc1ccc(OC)c(N=Nc2c(O)ccc3ccccc23)c1`: the outcome in assay [1], in [2], in assay [3], in assay [4], in assay [7] and in [9] was inactive. Besides, the outcome in assay [10], in assay [11], in assay [12], in assay [15], in assay [18] and in [19] was inactive. In addition, the AC50 in assay [5] is 2.11 µM (active); in [6] it was 20 µM (active); in [8], 10.9 µM (active); in assay [13] it was 13 µM (active); in assay [14] it was 5.42 µM (active); in assay [16] it was 5.55 µM (active). The AC50 in assay [17] was 9.48 µM (active).

In the case of `Clc1ccc(C(c2ccccc2Cl)C(Cl)Cl)cc1` (configuration not stated), the compound was called inactive in [1] and in assay [3]. Besides, the AC50 in assay [2] was 9.66 µM (active).

In the case of `O=C1OC[C@H](Cc2cccc(O)c2)[C@H]1Cc1cccc(O)c1`, the outcome in assay [1], in [2], in assay [3], in assay [4], in assay [5] and in assay [6] was inactive. The result in [7], in assay [8], in [9], in assay [10], in assay [20] and in assay [11] was inactive. The result in [12], in [13], in assay [14], in assay [15], in assay [16] and in assay [17] was inactive. Further, the outcome in assay [18] and in assay [19] was inactive.

Consider `O=C(Nc1ccc2c(O)c(N=Nc3ccc(N=Nc4ccc(S(=O)(=O)O)cc4)cc3)c(S(=O)(=O)O)cc2c1)c1ccccc1`, for which the call in [1], in assay [2], in assay [3], in assay [4], in [5] and in [6] was inactive. In addition, the result in assay [7], in assay [8], in assay [9], in [10], in assay [20] and in [11] was inactive. Also, the outcome in assay [14], in assay [15], in assay [16], in assay [17], in assay [18] and in [19] was inactive. For the same compound, the AC50 is 20 µM (active) in assay [9]; 16 µM (active) and 10.4 µM (active) in assay [12].

`CC(=O)OCCCc1ccccc1`: the outcome in assay [1] and in [2] was inactive.

As to `O=C1c2ccccc2C(=O)c2c(O)ccc(O)c21`, the outcome in assay [1], in [2], in assay [3], in assay [4], in assay [5] and in assay [6] was inactive. Moreover, the outcome in assay [7], in assay [10], in assay [11], in assay [12], in assay [14] and in assay [15] was inactive. The outcome in assay [16], in assay [17] and in assay [19] was inactive. The AC50 in [8] was 8.08 µM (active); in assay [9] it was 2.12 µM (active); in [13] it was 13.6 µM (active); in assay [18] it was 6.4 µM (active).

Turning to `CS(=O)(=O)c1ccc(C2=C(c3ccccc3)C(=O)OC2)cc1`, the outcome in assay [1], in [2], in assay [3], in assay [4], in assay [5] and in assay [6] was inactive. The result in assay [7], in [8], in assay [9], in [10], in assay [11] and in [12] was inactive. Besides, the outcome in [13], in assay [14], in [15], in [16], in assay [17] and in [18] was inactive. Also, in assay [19], the result was inactive.
